Structures are written as SMILES. Screen size: about 290,000 compounds; about 2,700 (0.93%) were called active.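 The calls were made as follows: active = inhibition above the screen-wide mean plus 3 SD, computed separately per campaign (cut at about 16% in these data); inactive = the rest.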 The full list was thinned out, with actives kept by preference.

This assay relates to Heat shock protein HSP 90 (rabbit reticulocyte lysate; luciferase refolding). Nature of the assay: inhibitors of HSP90 chaperone activity – cell lysate, luminescence, primary screen (AID 1789).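 Also: 0% = DMSO wells and 100% = 60 µM geldanamycin wells; inhibitors lower the luminescence because luciferase stays unfolded.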 The following applies: 3 h, at 5.6 µM, active compounds read high.
Turning to `O=C(NC1CCCC1)C(c1c(F)cccc1Cl)N(C(=O)c1csnn1)C1CC1` (stereo unspecified), the inhibition was -3.16% (inactive).

In the case of `CNC(=S)N/N=C/c1ccc(N2CCOCC2)s1`, the inhibition is 5.17% (inactive).

Take `COc1ccc(CCNC(=O)C(=O)NCC2OCCN2S(=O)(=O)c2ccc(OC)c(C)c2)cc1` (stereo unspecified): the inhibition is 3.33% (inactive).

As for `COCCCNC(=O)CNC(=O)c1nn(-c2ccc(OC)cc2)c(=O)c2ccccc12`, the inhibition is -1.14% (inactive).

For the compound `O=c1oc2ccccc2cc1-c1csc(Nc2ccc(O)cc2)n1`, the inhibition was -2.38% (inactive).

`COc1ccc(N2C(=O)NC(NS(=O)(=O)c3ccc(Cl)cc3)(C(F)(F)F)C2=O)cc1` (stereo unspecified): the inhibition was 1.44% (inactive).

With `O=C(COc1ccc2ccc(=O)oc2c1)NCC(O)c1ccccc1` (stereo unspecified), the inhibition is -3.81% (inactive).

`C=CCSc1nsc(NC(=O)Nc2cccc(C(C)=O)c2)n1`: the inhibition is -1.06% (inactive).

For `Cc1cc(C)nc(N2CCC(C(=O)Nc3ccc4c(c3)OCCO4)CC2)n1`, the inhibition was 0.65% (inactive).

Take `Cc1ccc(NC(=S)N(CCCN2CCCC2)Cc2cccn2Cc2ccc(Cl)cc2)cc1`: the inhibition was 2.82% (inactive).

For `COc1ccc(N(CC(=O)Nc2cc(OC)cc(OC)c2)S(=O)(=O)c2c(C)n[nH]c2C)cc1`, the inhibition was -1.64% (inactive).

Take `O=C(Nc1ccccc1)c1ccccc1NC(=O)C(F)(F)F`: the inhibition was -1.41% (inactive).

Regarding `COc1cccc(/C=C2\C=C(c3ccc(C)cc3)OC2=O)c1OC(C)=O`, the inhibition is -2.84% (inactive).

Turning to `N/C(=N\OC(=O)c1ccc([N+](=O)[O-])cc1)c1ccccn1`, the inhibition was 2.51% (inactive).

For the compound `CCCCC(=O)Nc1nc(C)c(-c2csc(Nc3ccc(Cl)cc3)n2)s1`, the inhibition was 16.9% (active).

Consider `COCCn1c(N)c(NCc2ccccc2)c(=O)[nH]c1=O`, for which the inhibition was 7.03% (inactive).

For `COc1ccc(C(=O)Nc2ccccc2C(=O)N/N=C/c2ccccc2OC)cc1`, the inhibition was 50.3% (active).

Take `CCOc1cc2ccccc2cc1C(=O)Nc1ccccn1`: the inhibition is -0.82% (inactive).

As to `COc1cc2ccccc2cc1C(=O)Nc1nc(C)c(C(C)=O)s1`, the inhibition was 10.7% (inactive).

`Cc1ccc2nc(-c3ccc(Br)cc3)cn2c1`: the inhibition was 75.1% (active).

Regarding `CCn1c(CC(=O)Nc2ccccc2C)nnc1SCC(=O)NC1=NCCS1`, the inhibition is 3.37% (inactive).

`Cc1ccc2c(C)c(C(=O)N(C)CCC3CCCCO3)oc2c1C` (stereo unspecified): the inhibition is -5.53% (inactive).

On to `COc1cc(C(=O)NN(CCC#N)C2=NS(=O)(=O)c3ccccc32)cc(OC)c1OC`, for which the inhibition is 26.7% (active).

On to `Cc1ccc(SCCC(=O)OCC(=O)Nc2ncc(Cl)cc2Cl)cc1`, for which the inhibition is 3.89% (inactive).

As to `COc1ccc(S(=O)(=O)NC(C)c2ccccc2)cc1C(=O)N1CCCCC1` (stereo unspecified), the inhibition is -0.07% (inactive).

Regarding `Cc1nc2ccc(C(=O)N(C)CC3CCCN(CCc4ccc(Cl)cc4)C3)cc2[nH]1` (stereo unspecified), the inhibition is -8.86% (inactive).

In the case of `CC(C)c1cc(C(N)=O)c(NC(=O)c2cccc(COc3ccc(Br)cc3)c2)s1`, the inhibition is 6% (inactive).

For `O=C1c2ccccc2C(Nc2ccc3c(c2)OCCO3)N1Cc1ccco1` (stereo unspecified), the inhibition is 16.6% (active).

For `CCCCCc1ccc(-c2ccc(C(=O)O)cc2)nc1`, the inhibition was 61.1% (active).

`O=c1c([N+](=O)[O-])cc(C(F)(F)F)cn1Cc1cccc(Cl)c1`: the inhibition was 0.02% (inactive).

As for `COC(CNC(=O)c1ccc2c(c1)ncn2-c1cc(C)cc(C)c1)OC`, the inhibition is -2.44% (inactive).

For `CC(C)C[C@H](NC(=O)N1CC(=O)Nc2ccccc21)C(=O)N[C@H](Cc1ccccc1)C(=O)O`, the inhibition was -4.11% (inactive).

For the compound `CC(NCc1cccs1)C(=O)Nc1cc(Cl)cc(Cl)c1` (stereo unspecified), the inhibition was 3.33% (inactive).

`Cc1cccnc1CCNC(=O)C1CCC(=O)N(Cc2cccc(F)c2)C1` (stereo unspecified): the inhibition was -3.21% (inactive).

In the case of `Cc1cccc(NC(=O)Nc2ccc3c(c2)OCO3)n1`, the inhibition was -5.1% (inactive).

In the case of `O=C(Oc1cccc(C(=S)N2CCOCC2)c1)c1cccc(Cl)c1`, the inhibition is -2.58% (inactive).

For `COc1ccc(-n2ncc3c2CC(C)(C)CC3NC(=O)CCc2c(C)nn(C)c2C)cc1` (stereo unspecified), the inhibition is -4.92% (inactive).

Take `CN(CCO)c1ccc(/C=N/Nc2nncc3ccccc23)cc1`: the inhibition is 58.9% (active).

In the case of `O=c1c2ccccc2ncn1/N=C/c1ccccc1`, the inhibition was 16.4% (active).

Take `O=C(NC1CCCCCCC1)c1cccs1`: the inhibition is -3.45% (inactive).

In the case of `Cc1n[nH]c(=O)c2c1nnn2Cc1ccc(F)cc1`, the inhibition is 0.06% (inactive).

Take `C/C(=N\NC(=O)Cc1ccc(Cl)cc1)c1ccccn1`: the inhibition is 1.95% (inactive).

With `O=C(C1CCC(=O)N(C2CC2)C1)N1CCN(c2ccc(Cl)cc2)CC1` (stereo unspecified), the inhibition is 0.69% (inactive).

For `O=C(CN1CCN(C(=O)C2CCCO2)CC1)Nc1c(Cl)cccc1Cl` (stereo unspecified), the inhibition was -1.9% (inactive).

Consider `O=C(Nc1ccc(Cl)cc1)c1cccc(OC(=S)N2CCOCC2)c1`, for which the inhibition is -7.8% (inactive).

As to `COCC1CCN(C(=O)C2CCC(=O)N(Cc3cccc(C(F)(F)F)c3)C2)CC1` (stereo unspecified), the inhibition was 2.25% (inactive).

`Cc1ccc(C(=O)OC(C)CN2CCOCC2)cc1` (stereo unspecified): the inhibition was -4.23% (inactive).

Consider `S=c1[nH]c(-c2cccs2)cn1-c1ccccc1`, for which the inhibition is 8.66% (inactive).

In the case of `Cc1c(NC(=O)c2c([N+](=O)[O-])cnn2C)c(=O)n(-c2ccccc2)n1C`, the inhibition was 0.17% (inactive).

For the compound `O=C(Cc1ccsc1)N1CCN(S(=O)(=O)c2cc(C(F)(F)F)cc(C(F)(F)F)c2)CC1`, the inhibition is -2.85% (inactive).

For the compound `COc1ccc(-n2c(C)cc(C(=O)CN3C(=O)NC4(CCc5ccccc54)C3=O)c2C)cc1` (stereo unspecified), the inhibition was 2.66% (inactive).

`CCOc1ccc(N/C=C/C(=O)c2ccccc2)cc1`: the inhibition was 51% (active).

Regarding `O=C(CN1C(=O)COc2ccc(Cl)cc21)N1CCOCC1`, the inhibition is 4.17% (inactive).

Consider `COC(=O)c1sc(NC(=O)c2ccc(OC)cc2OC)nc1C`, for which the inhibition was 36.3% (active).

As for `c1ccc(-c2ccc3c(c2)NC(C2Nc4cc(-c5ccccc5)ccc4O2)O3)cc1` (stereo unspecified), the inhibition was 52.5% (active).

On to `Cc1nc2cc(NC(=O)Nc3cccc(F)c3)ccc2n1C`, for which the inhibition is 42.2% (active).

Turning to `COc1ccc(NC(=O)/C(C#N)=C\c2cc(OC)c(OCc3ccc(C(=O)O)cc3)cc2Br)cc1`, the inhibition was -2.4% (inactive).

`Cc1cc(C)cc(NC(=O)NC2CCCCCCC2)c1`: the inhibition was -3.82% (inactive).

For `CCOCCOC(=O)C1=C(C)NC(=O)NC1c1ccc2c(c1)OCO2` (stereo unspecified), the inhibition was -3.33% (inactive).

As for `Cc1cccc(C(=O)N2CCCC(Nc3ccc(C(C)C)cc3)C2)n1` (stereo unspecified), the inhibition is 2.58% (inactive).

For the compound `CCOc1ccc(-c2nnc(-c3ccco3)o2)cc1`, the inhibition is 30.8% (active).

As a reminder, the inhibition is the change of the read-out against control, counted positive when it falls.

The record behind these values is PubChem BioAssay AID1789 (The Scripps Research Institute Molecular Screening Center, 2009).
